# FMDV antiviral = foot and mouth disease virus antiviral activity; FMDV antiviral cell-based qHTS; Potency, µM (highest dose often 57.9 µM), inactives show at the top dose activity change, negative = inhibition, hits mostly inhibitors; 1.2% of 410,000 active; AID 1159524; calls by dose curve; tested in HEK293T cells; further: read-out not given here; potency means the concentration at half of the fitted maximal effect; nearly all actives have a fitted effect of over 45% in size
# VACV mCherry inh = vaccinia inhibition (mCherry reporter). 0.63% of 310,000 active. Vaccinia virus mCherry reporter infection, fluorescence. Potency, µM (top dose mostly 36.5 µM), for the others: at the highest dose activity change, negative = inhibition, hits mostly inhibitors; calls by dose curve; tested in A549 cells; further: potency means the concentration at half of the fitted maximal effect; nearly all actives have a fitted effect of over 35% in size
# Lassa entry inh = blocks Lassa virus binding to or entry into cells. Lassa virus pseudotype entry inhibition, cell reporter. Potency, µM (series often up to 37.9 µM), for inactives: at the top dose activity change, negative = inhibition, usual class: inhibitors. 1.2% of 300,000 active. AID 540256; calls by dose curve; tested in HEK293 cells; further: potency means the concentration at half of the fitted maximal effect; nearly all actives have a fitted effect of over 50% in size
# HCMV inh = blocks human cytomegalovirus replication. AID 1259415. HFF cells, HCMV-luciferase reporter, 72 h; stronger effect = lower value. activity change, negative = inhibition, % at 57.5 µM. 4.5% of 410,000 active; in the data active means activity change below about -60%; inconclusive means no clear call, values can overlap the other calls; inactive means above about -39%
#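 Steps: HFFs plated, 16 h 37C; compounds added; HCMV-luciferase added to MOI 1 PFU/cell; 72 h 37C; OneGlo reagent, 5 min room temperature; luminescence read, normalized to controls.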
# Marburg entry inh = Marburg virus entry inhibition | AID 540276 | Potency, µM (titrated, usually from 37.8 µM), inactives show at the top dose activity change, negative = inhibition, hits mostly inhibitors | 1.8% of 300,000 active | Marburg virus pseudotyped entry inhibition, cell reporter; calls by dose curve; tested in HEK293 cells; further: potency means the concentration at half of the fitted maximal effect
# VACV Venus inh = vaccinia inhibition (Venus reporter); AID 720580; Vaccinia virus Venus reporter expression, fluorescence; Potency, µM (series often up to 36.5 µM), for the others: at the highest dose activity change, negative = inhibition, hits mostly inhibitors; 0.46% of 330,000 active; calls by dose curve; tested in A549 cells; further: potency means the concentration at half of the fitted maximal effect; nearly all actives have a fitted effect of over 30% in size
# Active calls of the source: *; i = inactive; ? = inconclusive; / = no result given; + = active, no number; [ ] = remark or other dose. Most compounds without a hit are left out; they make up all but 6.5% or so of the library. On the % scale 0 is the no-effect control and ±100 the full control effect.
SMILES,FMDV antiviral,VACV mCherry inh,Lassa entry inh,HCMV inh,Marburg entry inh,VACV Venus inh
O=S(=O)(Nc1cccc2cccnc12)c1ccc(S(=O)(=O)N2CCCC2)cc1,/,-4%,8.2µM*,-86*,?,-10%
COc1cc(-c2nc(Cn3nnc(C(=O)Nc4ccc(C)cc4C)c3C)c(C)o2)cc(OC)c1OC,?,-23%,-7%[46.1 µM],-10,2%[46.1 µM],-17%
COC(=O)c1ccc(OCC2c3cc(OC)c(OC)cc3CCN2C(=O)c2ccc(OC)cc2)cc1 (configuration not stated),-16%,-5%,-30%[46.1 µM],12,/,-7%
Cc1nn(C)c(C(=O)Nc2ccn(C34CC5CC(CC(C5)C3)C4)n2)c1[N+](=O)[O-],?,-14%,?,-62*,?,?
O=C(CN1C(=O)COc2ccc(S(=O)(=O)N3CCCC3)cc21)Nc1cccc(F)c1,0%,/,/,-5,/,/
COc1ccccc1-[n+]1c(C)cc(/C=C2\Sc3ccccc3N2C)cc1C,4µM*,/,/,-80*,/,/
Cc1ccc(Cl)cc1N1CCN(c2nc3ccccc3c3nc(-c4cccnc4)nn23)CC1,4%,i,/,11,7%[46.1 µM],-17%
COCCCn1c(=O)c2sccc2n2c(CCCC(=O)Nc3cc(C)cc(C)c3)nnc12,-15%,-9%,0%[46.1 µM],?,/,-5%
O=C(Oc1c(-c2ccccc2)c(=O)n2c3c(cccc13)CC2)c1cccc([N+](=O)[O-])c1,-12%,-2%,-6%[46.1 µM],-72*,?,-18%
CC(C)Oc1cccc(C(=O)Nc2ccc(-c3nc4cc(Cl)cc(Cl)c4o3)cc2)c1,?,-7%,1%[46.1 µM],7,/,-13%
CC(=O)c1ccccc1NC(C(=O)Nc1c(C)cccc1C)C1CC1 (configuration not stated),/,/,/,4,/,/
Cc1c(N)nc([C@H](CC(N)=O)NC[C@H](N)C(N)=O)nc1C(=O)N[C@H](C(=O)N[C@H](C)[C@@H](O)[C@H](C)C(=O)N[C@H](C(=O)NCCc1nc(-c2nc(C(=O)NCCCCN=C(N)N)cs2)cs1)[C@@H](C)O)[C@@H](O[C@@H]1O[C@@H](CO)[C@@H](O)[C@H](O)[C@@H]1O[C@H]1O[C@H](CO)[C@@H](O)[C@H](OC(N)=O)[C@@H]1O)c1cnc[nH]1,-3%,i,/,/,/,-27%
COc1ccc(C(=O)/C(C#N)=N/Nc2cccc([N+](=O)[O-])c2)cc1,?,/,10µM*,-98*,15µM*,/
COc1ccc(C2C(=O)N(C3CCC(C)CC3)CC(=O)N2CCC2=CCCCC2)cc1OC (configuration not stated),-17%,-5%,?,-25,/,-8%
CC1(C)CC(=O)C=C(C#CC2CC2)C1,/,/,/,3,/,/
C#CCOCCOCCOCCNc1nc(N2CCN(C(=O)CCCCCCCCCCNC(=O)Cn3cc(CCCCCN)nn3)CC2)nc(N2CCN(C(=O)CCCCCCCCCCNC(=O)[C@H]([C@@H](C)CC)n3cc(CCCCCN)nn3)CC2)n1,?,?,/,/,/,10µM*
CC(=O)c1ccccc1OCC(O)CNC1CCCC1 (configuration not stated),-1%,/,/,0,/,/
CCc1nccc2c1nc(-c1nonc1N)n2CC,/,/,25µM*,/,/,/
CCN(CC)c1ccc(/C=N/NC(=O)c2c(Cl)cnn2C)c(O)c1,21%,1.1µM*,21µM*,-101*,1.1µM*,?
Oc1ccc(Nc2nc(NCC3CCCO3)c3ccccc3n2)cc1 (configuration not stated),-14%,/,?,13,?,/
COc1ccc(/C=C2\SC(=O)N(CCCC(=O)Nc3cc(Cl)ccc3C(=O)O)C2=O)cc1,0.28µM*,i,0.4µM*,-93*,1.3µM*,-2%
Cc1cc(Cl)ccc1OCC(=O)N1CCC(c2nc3ccccc3o2)CC1,?,1%,11%[46.1 µM],?,13%[46.1 µM],-3%
Cc1cc(C)n(-c2ccc(C(=O)OCC(=O)N(CC(C)C)C3CCS(=O)(=O)C3)cc2)n1 (configuration not stated),21%,/,-2%,-86*,21%,/
CCN(CC)CCN1C(=O)C(=O)/C(=C(/O)c2c(C)[nH]c(C(=O)OC)c2C)[C@@H]1c1ccc(OC)cc1,/,/,/,/,22%,/
CCC1(C)Cc2c(sc3nc(SC)nc(NCCN(C)C)c23)CO1 (configuration not stated),-14%,/,-11%,-108*,?,/
SMILES,FMDV antiviral,VACV mCherry inh,Lassa entry inh,HCMV inh,Marburg entry inh,VACV Venus inh
CC(=O)C1CC[C@H]2C3CC[C@@H]4CC(O)CC[C@@]4(C)C3CC[C@]12C (some centres not stated),-6%,-14%,/,/,/,-17%
COC(=O)c1c(NC(=O)CCS(=O)(=O)c2ccccc2)sc2c1CCN(C)C2,-8%,?,0%,-90*,-3%,?
COc1ccc(Nc2nc(N3CCCCC3)nc(N3CCCCC3)n2)c(OC)c1,-23%,/,-3%,-16,-7%,/
Cc1ccc(-c2ccc(=O)n(CC(=O)NC(C)c3ccccc3)n2)cc1 (configuration not stated),-20%,-3%,?,-9,/,14%
Cc1ccc(C(=O)c2cc([N+](=O)[O-])ccc2N2CCCCC2)c(C)c1,?,?,?,-92*,?,?
O=C(Nc1ccc(Br)cc1)c1cc(S(=O)(=O)N2CCc3ccccc32)ccc1F,0%,-25%,-16%[46.1 µM],-18,/,-22%
O=C(NCc1ccccc1Cl)C(=O)NCC(c1cccs1)S(=O)(=O)c1ccccc1 (configuration not stated),-15%,i,-51%[46.1 µM],2,/,-3%

# Bioassay records as filed in PubChem.
